The list is not random: actives were taken first. Their share in the collection is about 11%.
AMA1 RON2 block – AMA1-RON2 (P. falciparum) interaction inhibition | AlphaScreen AMA1-biotinylated RON2 peptide binding | Potency, µM (titrated, usually from 58.2 µM), without a hit: at the top dose activity change, negative = inhibition, actives largely listed as inhibitors | 360,000 tested, 0.2% active;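 also: 0% = vehicle wells and -100% = peptide control; nearly all actives have a fitted effect of over 45% in size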
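AMA1 (3D7) with his tag at 25 nM final met compounds first, then biotinylated RON2 peptide at 25 nM; detection used donor plus acceptor beads, 10 µg/mL apiece, read by AlphaScreen after 30 min at room temperature.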
AmpC inh detg – inhibitors of E. coli AmpC beta-lactamase with detergent. 370,000 tested, 0.041% active. Potency, µM (doses to about 114 µM), inactives show at the top dose activity change, negative = inhibition, actives largely listed as inhibitors. AmpC hydrolysis of nitrocefin, absorbance 480 nm, 0.01% Triton. P00811;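 also: 0% = no-compound wells and -100% = no-enzyme wells; nearly all actives have a fitted effect of over 25% in size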
Target sequence (P00811 whole entry, looked up): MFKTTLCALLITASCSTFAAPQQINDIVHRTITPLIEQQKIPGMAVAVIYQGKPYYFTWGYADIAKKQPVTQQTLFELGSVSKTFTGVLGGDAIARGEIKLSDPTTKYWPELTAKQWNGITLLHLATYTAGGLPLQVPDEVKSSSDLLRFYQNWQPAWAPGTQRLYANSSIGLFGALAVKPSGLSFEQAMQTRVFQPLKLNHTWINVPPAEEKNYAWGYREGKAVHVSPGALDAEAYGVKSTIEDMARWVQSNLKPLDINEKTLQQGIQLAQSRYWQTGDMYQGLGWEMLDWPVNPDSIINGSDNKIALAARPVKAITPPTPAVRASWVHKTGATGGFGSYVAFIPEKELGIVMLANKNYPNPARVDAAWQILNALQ
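20 mM phosphate pH 7.0 + 0.01% (detergent screen) or 0.0001% Triton X-100; 5.3 nM AmpC reagent; cpd preinc 15 min RT; nitrocefin (800 uM stock) to start; A480 q20 s × 4 min; Activity was normalised to no-enzyme and no-compound control wells.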
AmpC no deterg – AmpC beta-lactamase inhibition without detergent; P00811; AmpC nitrocefin hydrolysis, absorbance 480 nm, 0.0001% Triton; Potency, µM (series often up to 57.1 µM), for the others: at the highest dose activity change, negative = inhibition, actives largely listed as inhibitors; 330,000 tested, 0.52% active;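 also: plate controls were no compound for no effect and no enzyme for full effect; nearly all actives have a fitted effect of over 20% in size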
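20 mM phosphate pH 7.0 + 0.01% (detergent screen) or 0.0001% Triton X-100; 5.3 nM AmpC reagent; cpd preinc 15 min RT; nitrocefin (800 uM stock) to start; A480 q20 s × 4 min; Activity was normalised to no-enzyme and no-compound control wells.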
Pf growth 48h – inhibits P. falciparum growth in the first generation, 48 h; P. falciparum luciferase growth in erythrocytes, 48 h; Potency, µM (doses to about 28.7 µM), inactives show top-dose activity change, negative = inhibition, actives largely listed as inhibitors; 310,000 tested, 5.9% active; AID 504832
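A one-generation exposure of luciferase-tagged malaria parasites in RPMI 1640/Albumax erythrocyte culture, 37 C and 5% CO2. Inhibition is inferred from decreased luminescence after adding detection reagent.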
HCV inhibitor – inhibitors of hepatitis C virus infection | Huh7.5.1 HCVcc-Cre infection, luciferase reporter, 44 h | Potency, µM (doses to about 41.8 µM), for the others: top-dose activity change, negative = inhibition, usual class: inhibitors | 340,000 tested, 3.4% active | AID 651820
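After 44 h co-culture of compound, cells and HCVcc-Cre (~0.5 moi), substrate is added for 15 min at room temperature and luciferase measured over 15 sec. Cells were seeded at 1,000/well and pre-cultured 4 h.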
Pf growth 96h – P. falciparum growth inhibition at 96 hours | P. falciparum luciferase reporter growth, 96 h | AID 504834 | Potency, µM (series often up to 28.7 µM), inactives show at the highest dose activity change, negative = inhibition, usual class: inhibitors | 320,000 tested, 6.9% active
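Infected RBCs, 2% Hct / 0.05% parasitemia final; luciferase-reporter P. falciparum; cpd 96 h, 37 C, 5% CO2; luciferase detection reagent; luminescence.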
An asterisk follows results filed as active; u = inconclusive; x = no result given; [ ] = dose if it differs, or a comment. Calls follow the shape of the dose curve; as a rule, active = well fitted curve in the direction sought with a large enough effect; inconclusive = small, poorly fitted or top-dose-only effect, or another doubt; inactive = no such curve, though single readings can be large; an effect the other way counts as inactive or inconclusive. Unless noted, % is scaled to controls: 0 for no effect and ±100 for the full control effect; potency is read from the fitted curve at half-maximal effect.

SMILES | AMA1 RON2 block | AmpC inh detg | AmpC no deterg | Pf growth 48h | HCV inhibitor | Pf growth 96h
Cc1cc(C)cc(N(CC(=O)Nc2ccc(C(F)(F)F)cc2)S(=O)(=O)c2c(C)[nH]c(=O)[nH]c2=O)c1 | 11% | -3% | -21% | 15µM* | u | 6%
COc1ccc2[nH]c(=O)c(CN(Cc3ccccc3OC)Cc3nnnn3CC3CCCO3)cc2c1 (stereo not drawn) | 3% | u | 74% | u | 12% | 42%
COc1ccccc1NC(=O)Nc1nc(CC(=O)Nc2ccc(F)cc2)cs1 | 16% | -12% | -22% | u | u | u
Cc1cc(C)c(C#N)c(N2CCCC(C(N)=O)C2)n1 (stereo not drawn) | 20% | -7% | -26% | -15% | 10% | 12µM*
CC(C)c1ccc(N2C(=O)CC(Sc3ncccn3)C2=O)cc1 (stereo not drawn) | 5% | -20% | -11% | 3% | 14% | 2.1µM*
COc1cccc(NC(=O)Cn2c(=O)n(CCC(=O)NC3CCN(Cc4ccccc4)CC3)c(=O)c3ccccc32)c1 | 0% | -13% | 16% | u | u | 15µM*
CN(C)CCCn1c(=O)n(Cc2ccco2)c(=O)c2c3c(sc21)CCCCC3 | -25% | 4% | 136% | u | u | 12µM*
Cc1cccc(CCNC(=O)C2CCC(CNS(=O)(=O)c3ccccc3)CC2)c1 (stereo not drawn) | x | 2% | x | x | x | x
Cc1cc2c(c(=O)n1-c1ccccc1)C1O[C@](c3ccsc3)(Cc3ccccc31)O2 | x | -9%[22.9 µM] | -42%[11.4 µM] | u | x | 1.7µM*
COc1cc(OC)c(C2=NOC(C(=O)N3CCCc4ccccc43)C2)cc1Cl (stereo not drawn) | 1% | -8% | 6% | x | 5.6µM* | 8.3µM*
CCOC(=O)c1ccccc1NC(=O)CSc1nc2ncccc2o1 | x | 1% | x | x | x | x
Cc1ccccc1OCC(=O)Nc1cccc(Cl)c1C | -8% | -6% | 6% | 35% | 3% | -98%
COc1ccc(NC(=O)C(NC(=O)OC(C)(C)C)C(C)OCc2ccccc2)cc1 (stereo not drawn) | -3% | -6% | -6% | 1% | 12% | 1.7µM*
CCOc1ccc(C(O)C(CN2CCOCC2)c2ccccc2)cc1 (stereo not drawn) | 3% | 5% | 18% | u | 7% | 10µM*
CC(C)Cn1c(N)c(C(=O)COC(=O)c2ccc3c(c2)OCCO3)c(=O)n(C)c1=O | -5% | -5% | 74% | u | 7.1µM* | u
CC(C)(C)[C@H]1C=C(C(=O)N2CCN(Cc3ccc4c(c3)OCO4)CC2)O[C@@H](OCc2ccc(CO)cc2)C1 | 0% | -8% | 137% | 10µM* | -8% | u
COc1ccc(OC)c(Nc2ccc(Nc3cc(OC)ccc3OC)nn2)c1 | u | 3% | -20% | u | u | 9.3µM*
COC(=O)c1ccccc1NC(=O)C1=C(C)C(=O)OC12CCCCCC2 | x | 1% | x | x | x | x
O=C(Cn1nc(N2CCN(c3ccccc3)CC2)ccc1=O)NCc1cccc(Cl)c1 | x | 0% | x | x | x | x
CCc1ccc(NC(=O)c2cc(S(=O)(=O)N3CCCCCC3)ccc2F)cc1 | x | 5% | x | x | x | x
Cc1ccc(C(C)C)c(OCC(O)CN2CCOCC2)c1 (stereo not drawn) | 6% | -17% | 12% | 19% | 24% | x
O=C(Nc1cc(Br)ccc1O)c1cc(-c2ccccc2)on1 | -1% | u | -30% | 2.1µM* | -1% | u
CCCOC(=O)c1cccc(NC(=O)c2c(-c3ccccc3Cl)noc2C)c1 | x | 7% | x | x | x | x
CC(c1ccccc1)n1c(-c2cccs2)nc2c(c(=O)c3ccccc3n2C)c1=O (stereo not drawn) | 1% | -2% | -12% | 9.3µM* | 14µM* | -5%
O=C(NNC(=S)Nc1ccccc1Cl)C1CC1 | 84% | -8% | -24% | 11% | 21% | 26%
SMILES | AMA1 RON2 block | AmpC inh detg | AmpC no deterg | Pf growth 48h | HCV inhibitor | Pf growth 96h
NC(=O)c1ccccc1NC(=O)C1CCCN(c2ncnc3onc(-c4ccc(F)cc4)c23)C1 (stereo not drawn) | x | 2% | x | x | x | x
CCCc1cc(=O)[nH]c(SCc2nc(-c3ccc(C)cc3)no2)n1 | x | 3% | x | x | x | x
COc1cc(Cl)c(C)cc1NC(=O)CSc1sc2c(O)cc(=O)[nH]c2c1C#N | -8% | -4% | 1.6µM* | 0% | -11% | -17%
Brc1ccc2[nH]c3c(NCc4ccccn4)ncnc3c2c1 | 0% | -3% | -47% | u | u | u
Cc1cc(Nc2cccc([N+](=O)[O-])c2)n2c(nc3ccccc32)c1C#N | 16% | 2% | -15% | u | 6.3µM* | u
CC(=O)OCc1cnc(C)c2oc(=O)c(C(=O)Nc3ccc(F)cc3C)cc12 | x | -2% | x | x | x | x
COc1cc2c(cc1OC)[C@@H]1O[C@](c3ccsc3)(C2)Oc2cc(C)n(-c3ccccc3)c(=O)c21 | x | -5%[22.9 µM] | -28%[11.4 µM] | 2%[5.75 µM] | x | 1.5µM*
CN(CC(=O)Nc1cccc(F)c1)C(=O)c1ccc(-c2cccc(C(F)(F)F)c2)o1 | -16% | 3% | 64% | 0.33µM* | -21% | 0.12µM*
O=C(NCCc1ccccc1)c1ccc(NC(=O)C2CCCCC2)cc1 | 5% | x | x | x | 5% | x
CCc1ccccc1NC(=O)CN(C)C(=O)c1cccc(S(=O)(=O)N2CCCCCC2)c1 | -5% | u | 49% | u | u | u
Cc1ccc(-n2c(=O)c3c(c4cc(C)ccc4n3C)n(Cc3ccc(F)cc3)c2=O)cc1 | x | 18% | x | x | x | x
O=C(c1cnn2c(C(F)(F)F)cc(-c3ccccc3)nc12)N1CCCCC1c1cccnc1 (stereo not drawn) | 0% | -6% | 18% | u | -15% | u
CCN1C(=NCC2CC2)N[C@@H](c2cccc(C(F)(F)F)c2)C(C(=O)OC)=C1C | -1% | -7% | -26% | u | u | 12µM*
O=C1COc2ccc(C(=O)CSc3nc4ccccc4c(=O)n3-c3ccc(Cl)c(Cl)c3)cc2N1 | -9% | 0% | 20% | 10µM* | -8% | u
CCCC1CCC(c2ccc(C(N)=O)cc2)CC1 (stereo not drawn) | 6% | u | -6% | -1% | 9% | 69%
CCOc1cc(/C=C/c2cccc[n+]2C)ccc1OCC(=O)Nc1ccc(C)cc1 | -12% | 6% | 32% | 0.93µM* | -27% | 5.2µM*
COCCCNc1nc2cc(OC)c(OC)cc2c2nc(-c3ccccc3)nn12 | 10% | -8% | 43% | 0.29µM* | 5% | -2%
CC1(C)C(=O)Nc2ccccc2N1C(=O)COc1cc(Cl)ccc1Cl | -9% | -3% | -11% | 12µM* | -15% | u
COc1ccc(CNC(=O)c2noc3c2CCCCC3)cc1 | -5% | u | -22% | 37% | u | u
NC(CSSCC(N)C(=O)O)C(=O)O (stereo not drawn) | x | x | x | -4% | x | 12%
CC(=O)c1ccc(NC(=O)Cn2nc(C(F)(F)F)c3c2CCCC3)cc1 | x | 4% | x | x | x | x

Screening results deposited in PubChem by National Center for Advancing Translational Sciences (NCATS).
